Assay results from PubChem BioAssay (EPA / NIEHS).
Inconclusive results are not listed. The source made the active and inactive calls. How the source made its calls: active means hit-call score of the fitted dose curve at least 0.9, where 1 is the maximum; inconclusive means response in the unintended direction; inactive means score below 0.9.

molecular target: Retinoic acid receptor RXR-alpha (Homo sapiens) (UniProt P19793); test: ATG_RXRa_TRANS: Attagene TRANS-FACTORIAL HepG2 Assay for human Retinoid X Receptor alpha (RXRa) (AID 2283012)
Sequence (P19793 whole entry, looked up, the tested form may be a part): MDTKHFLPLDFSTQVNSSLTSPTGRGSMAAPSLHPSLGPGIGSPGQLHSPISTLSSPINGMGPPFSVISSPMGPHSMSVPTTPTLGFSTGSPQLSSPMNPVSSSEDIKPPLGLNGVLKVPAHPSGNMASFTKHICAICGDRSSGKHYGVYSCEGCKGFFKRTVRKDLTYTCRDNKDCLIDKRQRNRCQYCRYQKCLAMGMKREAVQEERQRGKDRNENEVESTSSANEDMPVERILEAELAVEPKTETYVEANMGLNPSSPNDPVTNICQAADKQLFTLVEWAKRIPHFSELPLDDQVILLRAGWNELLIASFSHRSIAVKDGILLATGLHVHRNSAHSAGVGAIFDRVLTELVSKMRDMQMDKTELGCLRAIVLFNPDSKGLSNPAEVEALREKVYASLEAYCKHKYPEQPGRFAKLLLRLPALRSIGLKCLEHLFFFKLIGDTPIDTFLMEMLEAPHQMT
Procedure, shortened: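 HepG2 cells transiently transfected with multiplexed GAL4-UAS reporter units and chimeric NR-GAL4 fusions, dosed 24 h. Reporter mRNA measured by RT-PCR, FAM labelling, HpaI digestion and capillary electrophoresis; gain-of-signal fitted relative to DMSO baseline.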

SMILES	outcome	AC50
CS(=O)(=O)c1ccc(C2=C(c3ccccc3)C(=O)OC2)cc1	inactive	–
COC(=O)C=C(C)CCC=C(C)C	inactive	–
OCC(O)c1ccccc1 (stereo not given)	inactive	–
C[C@H]1O[C@@H](O[C@H]2[C@@H](O)C[C@H](O[C@H]3[C@@H](O)C[C@H](O[C@H]4CC[C@@]5(C)[C@H](CC[C@@H]6[C@@H]5C[C@@H](O)[C@]5(C)[C@@H](C7=CC(=O)OC7)CC[C@]65O)C4)O[C@@H]3C)O[C@@H]2C)C[C@H](O)[C@@H]1O	inactive	–
CCOC(=O)C(C#N)=C(c1ccccc1)c1ccccc1	inactive	–
CC1(C)CCC[C@]2(C)[C@H]3CCO[C@]3(C)CC[C@@H]12	inactive	–
CC1CC(O)CC(C)(C)C1 (stereo not given)	inactive	–
O=C1OC[C@H](Cc2cccc(O)c2)[C@H]1Cc1cccc(O)c1	inactive	–
CCCCCCCCN1CCCC1=O	inactive	–
CC(=O)CC(=O)Nc1ccccc1	inactive	–
O=C(Nc1ccc2c(O)c(N=Nc3ccc(N=Nc4ccc(S(=O)(=O)O)cc4)cc3)c(S(=O)(=O)O)cc2c1)c1ccccc1	inactive	–
C=CCCC(=O)/C=C/C1C(C)=CCCC1(C)C (stereo not given)	inactive	–
C1=CC2C3C=CC(C3)C2C1 (stereo not given)	inactive	–
COc1cc(Cl)c(OC)cc1N	inactive	–
CCCCSCCCC	inactive	–
Nc1ccc2cc(S(=O)(=O)O)cc(O)c2c1N=Nc1ccccc1C(F)(F)F	–	78 µM (active)
O=C1OC(=O)c2c(Cl)c(Cl)c(Cl)c(Cl)c21	inactive	–
C=C(C)[C@H]1CC=C(C)C(=O)C1	inactive	–
c1ccc(CCc2ccccc2)cc1	inactive	–
COC(C)(C)CC(C)=O	inactive	–
